Test results reported in PubChem BioAssay (NCATS).
Records with an inconclusive call do not appear. Entries that show only a call come without a potency. Values without a mark were called inactive. The source made the active and inactive calls. Calls come from the whole dose curve; as a rule, active = well fitted curve in the direction sought with a large enough effect; inconclusive = small, poorly fitted or top-dose-only effect, or another doubt; inactive = no such curve, though single readings can be large; an effect the other way counts as inactive or inconclusive.

Columns and labels:
[1] = biological target: Cellular tumor antigen p53 (Homo sapiens) (UniProt P04637); assay: Primary qHTS for small molecule compounds that upregulate eGFP-tagged delta133p53alpha (in N-terminal) cells. (AID 2060322); settings: NCI-H358 eGFP-delta133p53alpha fluorescence, 24 h; activation: active compounds read high; note: nearly all actives have a fitted effect of over 75% in size; note: potency is the fitted concentration of half-maximal effect;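 for activation: cells pre-induced with doxycycline then dosed without doxycycline; series mostly up to about 56 µM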
Cellular tumor antigen p53 (Homo sapiens), sequence (P04637 whole entry, looked up): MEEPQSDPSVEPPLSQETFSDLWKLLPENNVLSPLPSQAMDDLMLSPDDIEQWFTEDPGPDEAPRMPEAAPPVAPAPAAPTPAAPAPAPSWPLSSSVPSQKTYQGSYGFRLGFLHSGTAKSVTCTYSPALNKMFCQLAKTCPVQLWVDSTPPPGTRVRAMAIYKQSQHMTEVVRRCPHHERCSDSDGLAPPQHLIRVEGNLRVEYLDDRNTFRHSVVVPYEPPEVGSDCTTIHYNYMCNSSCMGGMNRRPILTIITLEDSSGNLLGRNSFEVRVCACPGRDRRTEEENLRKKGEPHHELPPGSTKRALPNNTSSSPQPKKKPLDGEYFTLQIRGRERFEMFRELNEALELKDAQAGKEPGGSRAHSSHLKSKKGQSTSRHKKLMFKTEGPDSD
Outline: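 NCI-H358 cells pre-induced 24 h with 10 ng/ml doxycycline for eGFP-delta133p53alpha, plated dox-free and exposed 24 h at 37C to titrated compounds. Fixed, Hoechst-stained; gated GFP peak intensity by laser scanning cytometry, normalized to DMSO (0%) and 57.5 uM 5-azacytidine (100%).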

[2] = biological target: Aldehyde dehydrogenase, mitochondrial (Homo sapiens) (UniProt P05091); assay: qHTS for Inhibitors of the Aldehyde Dehydrogenase Family (ALDH2) Primary screen (AID 2061308); note: nearly all actives have a fitted effect of over 55% in size
[3] = biological target: Retinaldehyde dehydrogenase 3 (Homo sapiens) (UniProt P47895); assay: qHTS for Inhibitors of the Aldehyde Dehydrogenase Family (ALDH1A3) Primary screen (AID 2061315)

Row | Compound | activation [1] | Potency [2] | Potency [3] | Potency [1]
1 | CC1(C)CC[C@]2(C(=O)O[C@@H]3O[C@H](CO)[C@@H](O)[C@H](O)[C@H]3O)[C@H](O)C[C@]3(C)C(=CCC4[C@@]5(C)CC[C@H](O[C@@H]6OC[C@@H](O)[C@H](O)[C@H]6O)[C@@](C)(C(=O)O)C5CC[C@]43C)[C@@H]2C1 (stereo partly specified) | -16.8% | inactive | inactive | –
2 | CCC(C)C(=O)O[C@H]1C[C@](C)(O)[C@]23OC(C)(C)[C@H](C[C@H](OC(=O)c4ccccc4)[C@]2(COC(C)=O)[C@H]1OC(=O)C(C)CC)[C@H]3OC(C)=O (stereo partly specified) | 11.5% | inactive | inactive | –
3 | CN=C(N)NCCCCC/C=C(/C)CC(C)C1OC(=O)C(C)C(O)/C=C/C(C)C(O)CC(O)C(C)C(O)CCC(C)C(O)CC2(O)OC(CC(OC(=O)CC(=O)O)CC(O)CC(O)C(C)C(O)/C(C)=C/CCC1C)CC(O)C2O (stereo unspecified) | -19.1% | inactive | inactive | –
4 | COc1cc(CO)cc(OC)c1O[C@@H]1O[C@H](CO)[C@@H](O)[C@H](O)[C@H]1O | -2.68% | inactive | inactive | –
5 | C/C=C(/C)C(=O)O[C@H]1C=C(C)C[C@H](OC(=O)c2ccc(O)cc2)C2[C@](O)(C(C)C)CC[C@@]21C (stereo partly specified) | -5.34% | inactive | inactive | –
6 | Cc1c(CN2CCN(C(=O)C(C)O)CC2)sc2c(N3CCOCC3)nc(-c3cnc(N)nc3)nc12 (stereo unspecified) | – | inactive | inactive | 12 µM (active)
7 | O=C(Nc1ccc(Cl)cc1F)c1ccccc1O | 8.59% | inactive | inactive | –
8 | C=C1C(=O)O[C@@H]2CC(C)=C([C@@H](C)CCCO)[C@@H](OC(=O)C(C)C)[C@H]12 | 14.3% | inactive | inactive | –
9 | CC(C)CC(=O)O[C@@H]1OC=C(CO[C@@H]2O[C@H](CO)[C@@H](O)[C@H](O)[C@H]2O)[C@H]2[C@@H]3O[C@H]3[C@@](O)(CO)[C@@H]12 | -3.05% | inactive | inactive | –
10 | CC(=O)O[C@H]1CC[C@]2(C)[C@H]3CC[C@]4(C)Oc5oc(C)cc(=O)c5C[C@H]4[C@]3(C)CC[C@H]2C1(C)C | 0% | inactive | inactive | –
11 | C/C=C(/C=C(C)/C=C/C=C/C=C(\C)C(=O)C12OC1C(O)(CCO)NC2=O)C(=O)OC (stereo unspecified) | -13.7% | inactive | inactive | –
12 | COc1ccc(Oc2c(Cl)cnn(C3c4ccccc4-c4ccccc43)c2=O)cc1 | 13.4% | inactive | inactive | –
13 | O=C(CCc1ccccc1)c1c(O)c([C@@H]2O[C@H](CO)[C@@H](O)[C@H](O)[C@H]2O)c(O)c([C@@H]2O[C@H](CO)[C@@H](O)[C@H](O)[C@H]2O)c1O | -1.53% | inactive | inactive | –
14 | CCC(CC)(NC(=O)C(C)C)C(=O)N[C@@H](CCCN=C(N)N)C(=O)NC1(C(=O)NC(c2ccc(F)cc2)c2ccc(F)cc2)CCCC1 | -15.7% | inactive | inactive | –
15 | COc1cc(O)cc(C)c1C(=O)O[C@H]1[C@@H](OC(C)=O)[C@H](n2ccc(=O)[nH]c2=O)O[C@@H]1CO | -32.8% | inactive | inactive | –
16 | C=C1CC[C@H]2[C@@](C)(CCC[C@@]2(C)C(=O)O)[C@@H]1CCC(C)CCO (stereo partly specified) | 9.16% | inactive | inactive | –
17 | C=C(C)[C@@H]1CC[C@]2(C)CC[C@]3(C)[C@H](CC[C@@H]4[C@@]5(C)CC[C@@H](O)C(C)(C)[C@@H]5CC[C@]43C)[C@@H]12 | 17.6% | inactive | inactive | –
18 | COC(=O)c1ccc(OC)cc1O[C@@H]1O[C@H](CO[C@@H]2OC[C@@H](O)[C@H](O)[C@H]2O)[C@@H](O)[C@H](O)[C@H]1O | -22.3% | inactive | inactive | –
19 | C=C1C(=O)O[C@@H]2/C=C(\C)CC/C=C(\C(=O)O[C@@H]3O[C@H](CO)[C@@H](O)[C@H](O)[C@H]3O)CC[C@@H]12 | -5.36% | inactive | inactive | –
20 | C=CC(=O)N1CCCC(n2nc(-c3ccc(Oc4ccccc4)cc3)c3c(N)ncnc32)C1 (stereo unspecified) | 18.8% | inactive | inactive | –
21 | C/C=C/C=C/C=C/C(=O)O[C@@H]1[C@@H](OC)C2=C(C(=O)N(C(CCC(=O)O)C(=O)O)C2)[C@@]2(C)CCCC(C)(C)[C@H]12 (stereo partly specified) | -27.5% | inactive | inactive | –
22 | CC(=O)OC12CC(C)C(OC(=O)c3ccccc3)C1/C=C(/C)C(OC(=O)c1ccccc1)CC(=O)C(C)(C)/C=C/C(C)C2=O (stereo unspecified) | -7.14% | inactive | inactive | –
